Screening data as filed in PubChem.
The list is not random: actives were taken first. Their share in the collection is about 9.2%.
ELG1 repair inh – inhibitors of ELG1-dependent DNA repair in HEK293T cells. 2.3% of 330,000 active. HEK293T ELG1-luciferase reporter, luminescence, 16 h; DNA damage induced by 5-fluorouridine. Potency, µM (highest dose often 46.1 µM), hits mostly inhibitors. AID 504467; also: nearly all actives have a fitted effect of over 55% in size
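Luminescence from the luciferase reporter, measured 30 min after ONE-Glo reagent at room temperature, was the read-out. Beforehand, 2,000 cells per well were exposed for 16 hr at 37 °C to 5-fluorouridine together with compound or vehicle.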
FLuc counter – counter-screen for miR-21 project: firefly luciferase inhibitors or activators. Potency, µM (titrated, usually from 57.5 µM), usual class: inhibitors. 6.9% of 360,000 active. purified FLuc, Km substrates, luminescence inhibition; also: nearly all actives have a fitted effect of over 55% in size
Target sequence (P08659 whole entry, looked up): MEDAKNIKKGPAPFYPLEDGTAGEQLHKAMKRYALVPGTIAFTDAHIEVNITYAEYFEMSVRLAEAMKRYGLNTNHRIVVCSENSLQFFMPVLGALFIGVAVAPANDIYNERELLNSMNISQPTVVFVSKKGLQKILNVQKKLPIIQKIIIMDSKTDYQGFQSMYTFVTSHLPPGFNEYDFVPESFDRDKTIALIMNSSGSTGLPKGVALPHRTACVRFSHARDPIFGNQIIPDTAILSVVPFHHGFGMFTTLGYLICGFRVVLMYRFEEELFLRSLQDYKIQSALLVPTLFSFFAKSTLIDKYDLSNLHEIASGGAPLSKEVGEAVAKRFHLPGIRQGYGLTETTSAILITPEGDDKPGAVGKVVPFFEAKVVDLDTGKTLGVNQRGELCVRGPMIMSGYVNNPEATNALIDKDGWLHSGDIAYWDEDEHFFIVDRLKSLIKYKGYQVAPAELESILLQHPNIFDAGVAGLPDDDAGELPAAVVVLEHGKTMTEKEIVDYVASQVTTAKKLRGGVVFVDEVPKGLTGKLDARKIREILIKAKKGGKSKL
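Purified P. pyralis luciferase, 10 nM final, with Km-level 10 uM D-luciferin and 10 uM ATP in 50 mM Tris acetate pH 7.5, 10 mM Mg acetate, 0.01% Tween-20, 0.05% BSA; 6-point qHTS titration about 60 µM downward; luminescence read.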
Rab9 promoter act – Rab9 promoter activation; 2.8% of 320,000 active; Potency, µM (highest dose often 9.22 µM), usual class: activators; Huh7 Rab9 promoter-luciferase reporter, luminescence, 24 h; also: nearly all actives have a fitted effect of over 60% in size
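Using Huh7 cells stably transfected with Rab9 promoter–luciferase, compounds were incubated 24 h at 37 °C, 5% CO2; luciferase luminescence was read 10 min after reagent addition.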
ELG1 genotox – inducers of genotoxicity in HEK293T ELG1-luciferase cells; AID 504466; 1.3% of 330,000 active; Potency, µM (top dose mostly 46 µM), hits mostly activators; HEK293T ELG1-luciferase reporter, luminescence, 16 h; also: nearly all actives have a fitted effect of over 60% in size
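ELG1-luciferase HEK293T cells, 2,000/well; compound pinned in; 16 hr, 37 °C, 5% CO2; ONE-Glo, 30 min RT; luminescence on CCD imager.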
NPC1 promoter act – activates the NPC1 promoter; Huh7 NPC1 promoter luciferase reporter, 24 h; Potency, µM (top dose mostly 9.22 µM), actives largely listed as activators; 2.4% of 320,000 active; AID 485313; also: nearly all actives have a fitted effect of over 60% in size
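Luciferase expression driven by the NPC1 promoter was measured in stably transfected Huh7 cells after a 24 h compound incubation, using a luciferase reagent and a luminescence read.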
SMN2 splice up – SMN2 splice variant enhancement; 2.8% of 210,000 active; Potency, µM (doses to about 46.1 µM), usual class: activators; HEK293 SMN2-luciferase splicing reporter, luminescence, 30-36 h; also: nearly all actives have a fitted effect of over 55% in size
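HEK293 cells carry an SMN2 […]–luciferase reporter in which exon 7 inclusion puts luciferase in frame. Cells were plated 10-12 h before compound addition, then incubated 30-36 h at 37C. ONE-Glo luminescence was read; sodium butyrate at 4.5 mM final served as control.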
Numbers stand for hits; i = inactive; ? = inconclusive; nt = not tested or not shown; [ ] = another dose, or the depositor's remark. Calls follow the shape of the dose curve; as a rule, active = well fitted curve in the direction sought with a large enough effect; inconclusive = small, poorly fitted or top-dose-only effect, or another doubt; inactive = no such curve, though single readings can be large; an effect the other way counts as inactive or inconclusive.

SMILES	ELG1 repair inh	FLuc counter	Rab9 promoter act	ELG1 genotox	NPC1 promoter act	SMN2 splice up
COC(=O)CCC(=O)OC1(C)C(=O)C=C2C=C(C3CC3)N(c3ccc(OC)cc3)C=C2C1=O (centres undefined)	nt	nt	nt	nt	nt	i[9.22 µM]
Cc1cc(NC(=O)c2cc(C(C)C)on2)no1	?	15µM	?	?	?	?
O=C(C1CCN(S(=O)(=O)Cc2ccccc2)CC1)N1CCN(c2ccc(F)cc2)CC1	nt	i	nt	nt	nt	nt
COc1ccc(OCC(=O)N/N=C/c2cccn2-c2cccc(C(=O)O)c2)cc1	i	13µM	i	i	i	nt
S=c1nc(-c2ccccc2)oc2c1CCCC2	?	13.5µM	?	i	?	i
Cc1ccccc1C(=O)Nc1nc2c(s1)CC(C(C)(C)C)CC2 (centres undefined)	nt	6.01µM	nt	nt	nt	nt
O=C(Nc1cccc(-c2ccc(N3CCCCC3)nn2)c1)c1ccc(Br)o1	?	0.34µM	2.8µM	2.3µM	1.3µM	nt
N#CC(C#N)=c1ccc2c(c1)N1C3=C(CCCC3)CC3CCCCC31N=2 (centres undefined)	i	12µM	i	i	i	i
CCN(CC)S(=O)(=O)c1cccc(C(=O)N/N=C/c2ccccc2OCC(=O)O)c1	i	27µM	i	i	i	i
O=C(Nc1ccc(Cl)cc1)N1CCc2ccccc2C1	i	?	i	i	i	nt
Cc1cc(C)cc(NC(=O)C2CCCN(c3nc(C)cc(C)n3)C2)c1 (centres undefined)	i	i	i	i	i	i
COC(=O)c1ccc(CNC(=O)[C@@H]2CCCN2S(=O)(=O)c2ccccc2F)cc1	i	nt	nt	i	nt	nt
CC(C)(C)OC(=O)N1CCC(c2c(C(=O)NCc3ccco3)cnn2-c2ccccc2Cl)CC1	nt	i	nt	nt	nt	nt
Cc1cccc2c1cnn2C(=O)Nc1ccccc1Cl	?	1.69µM	?	?	?	nt
CCOc1ccc(-c2ccc(SCC(=O)NCC3CCCO3)nn2)cc1 (centres undefined)	?	5.4µM	3.2µM	i	?	16µM
COC(=O)N/N=C(\C)c1ccco1	i	i	i	i	i	i
Clc1ccc(/C=N\Nc2ccccc2)cc1	i	17µM	i	?	i	nt
O=C(CCc1ccccc1)Nc1nc2c(F)cc(F)cc2s1	?	16.9µM	i	i	?	nt
Cc1nn(Cc2ccccc2)c(Cl)c1C(=O)NCCc1ccccc1	?	9.53µM	2.24µM	?	2.51µM	14.1µM
O=C(/C=C\c1ccc(-c2ccccc2)o1)c1ccccc1	?	6.01µM	?	?	?	?
CCOc1ccc(CNC(=O)C2CCCN(S(=O)(=O)c3ccc4c(c3)CCCC(=O)N4)C2)cc1 (centres undefined)	nt	i	nt	nt	nt	nt
Cc1cc(C)cc(NC(=O)C(=O)NCCCN2CCCC2=O)c1	?	?	?	13µM	?	nt
CN1CCN(C(=S)c2ccc(-c3cc(Cl)ccc3Cl)o2)CC1	i	17µM	i	i	i	nt
COc1ccccc1OCCOCCOc1ccc(C)cc1Br	i	i	i	i	i	i
CC(=O)Nc1ccc(NC(=O)CCc2nc3cccnc3n2Cc2cccs2)cc1	nt	i	nt	nt	nt	i
SMILES	ELG1 repair inh	FLuc counter	Rab9 promoter act	ELG1 genotox	NPC1 promoter act	SMN2 splice up
CC(C)C[C@H](NC(=O)c1nc[nH]c1C(=O)NC1CCN(C(=O)OC(C)(C)C)CC1)C(=O)OC(C)(C)C	i	i	i	i	i	nt
Cn1c2ccccc2c2ncn(CCC3=CCCCC3)c(=O)c21	?	17µM	4.5µM	?	i	nt
CCCCOC(=O)c1ccc(N)cc1	?	?	i	?	i	i
COc1cc2c(C#N)c(N3CCCC3)nc(N)c2c(N)n1	i	17µM	i	i	i	nt
CCOc1ccccc1-n1nnnc1SCC(=O)NC(=O)Nc1ccc2c(c1)OCCO2	?	i	i	i	i	i
Cc1ccc(NC(=O)c2ccc([N+](=O)[O-])cc2Cl)nc1	?	12µM	2.8µM	?	2.5µM	5µM
CCOc1ccc2[nH]c3c(NCCc4ccc(OC)c(OC)c4)ncnc3c2c1	20.6µM	i	i	i	i	nt
COc1cc(/C=C/C(=O)N2CCN(Cc3ccccc3)CC2)cc(OC)c1OC	i	i	i	i	i	nt
CCOC(=O)c1c(C)[nH]c(C)c1C(=O)COC(=O)COc1ccc(Cl)c(C)c1	i	i	i	i	i	nt
CC(C)c1cc(C(=O)NC(C)c2ccccc2)no1 (centres undefined)	nt	i	nt	nt	nt	i
Cc1ccc(N2C(=O)c3ccc(N)cc3C2=O)cc1	?	7.57µM	3.98µM	3.66µM	3.55µM	nt
CCS(=O)(=O)N1CC(=O)N(c2cccc(Cl)c2)C(C)(C(=O)NC2CCCCCC2)C1 (centres undefined)	nt	i	nt	nt	nt	nt
CCc1ccc(NC(=O)Cn2c(=O)n(CC3CCCO3)c(=O)c3cc(OC)c(OC)cc32)cc1 (centres undefined)	nt	i	nt	nt	nt	i
COc1cc(NC(=O)CCCc2nnc3n(CC(C)C)c(=O)c4sccc4n23)cc(OC)c1	nt	i	nt	nt	nt	nt
Cc1ccc2c(c1)cc1c(=O)n(Cc3ccc(Cl)cc3)nc(C)n12	nt	i	nt	nt	nt	i
CCC(C)(C)C1CCC(NC(=O)c2ccc(S(=O)(=O)N3CCOCC3)cc2)CC1 (centres undefined)	?	nt	i	i	i	nt
Cc1c(CCC(=O)O)c(=O)oc2cc3occ(-c4ccc(Cl)cc4)c3cc12	i	16.9µM	i	i	i	nt
COc1cccc(NC(=O)COc2ccc(C)cc2)c1	?	12µM	i	?	i	i
Fc1ccc(Nc2nc3ccccc3s2)cc1	?	7.6µM	2.5µM	?	?	13µM
Cc1ccc(OCc2nc3ccccc3[nH]2)cc1	?	1.35µM	0.631µM	?	1.41µM	3.55µM
N/C(=N\OC(=O)Cc1cccs1)c1ccccc1	?	15µM	i	?	?	i
COc1nc(-c2ccccc2)nnc1-c1ccccc1	?	5.4µM	3.2µM	8.2µM	?	13µM
C[C@H](NC(=O)c1nc[nH]c1C(=O)N1CCN(c2ccccc2)CC1)c1ccccc1	i	i	i	i	i	nt
CCOC(=O)c1c(C)[nH]c(CCC(=O)NCc2cccc(OC)c2)c1C	nt	i	nt	nt	nt	nt
Cc1cc(C)nc(-n2nc(C)cc2NC(=O)c2ccc(S(=O)(=O)N3CCOCC3)cc2)n1	i	i	i	i	i	nt
CCCc1ncc(CN2CCC(C(=O)Nc3cccc(-c4cscn4)c3)CC2)cn1	8.2µM	i	i	i	i	nt
Cc1ccc(/C=N/NC(=O)c2cc(-c3ccccc3)nc3ccccc23)o1	i	12µM	i	i	i	nt
COc1cccc(NC(=O)CSC2=C(C#N)C(c3ccco3)C3=C(CCCC3=O)N2)c1 (centres undefined)	i	i[2.3 µM]	i	i	i	i
